Here are results for 40 compounds from PubChem BioAssay (NCATS).

Results filed as inconclusive are left out. Calls of active or inactive are those of the source. Calls follow the shape of the dose curve; as a rule, active = well fitted curve in the direction sought with a large enough effect; inconclusive = small, poorly fitted or top-dose-only effect, or another doubt; inactive = no such curve, though single readings can be large; an effect the other way counts as inactive or inconclusive.

One assay is described as follows: MultiTox-Fluor Cytotoxicity Assay - LYMP1-001 - Live Cells (AID 947). Conditions: LYMP1-001 lymphoblastoid cells, live-cell protease fluorescence viability; series mostly up to 92.2 µM.
Regarding `CCNc1cc(O)ccc1C`, the compound was classed as inactive.

`Nc1cc(S(=O)(=O)O)ccc1O`: the compound was called inactive.

On to `Cc1cccc2sc(N)nc12`, for which the outcome was inactive.

For `O=P(O)(OCc1ccccc1)OCc1ccccc1`, the compound was called inactive.

With `OC1CCCC1`, the compound was classed as inactive.

With `Cc1ccc2nc(-c3ccc(N)cc3)sc2c1S(=O)(=O)O`, the compound was classed as inactive.

On to `Nc1cccc(C(F)(F)F)c1`, for which the result was inactive.

On to `C1CCCC1`, for which the compound was called inactive.

Turning to `CCCCCCCCC/C=C/CC1CC(=O)OC1=O` (stereo not drawn), the result was inactive.

Regarding `CCCCCCCCCCCCC1CO1` (stereo not drawn), the compound was called inactive.

`CC(=O)c1nccs1`: the compound was called inactive.

As for `Clc1ccc(Cl)c(Cl)c1Cl`, the compound was classed as inactive.

For the compound `CC/C=C/C#N`, the outcome was inactive.

With `NC(=S)NNC(N)=S`, the result was inactive.

As to `O=Cc1cccc(Br)c1`, the result was inactive.

For the compound `CC(C)c1ccccc1`, the result was inactive.

A further assay in a line: Cell Viability - LYMP1-002 - Assay at 16 hr (AID 948). Conditions: LYMP1-002 lymphoblastoid cell viability; series mostly up to 92.2 µM. Summed up:
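Human lymphoblastoid cells (LYMP1-002), 2500/well, were preincubated 5 hr at 37 C, then exposed to compounds for 16 hr at 37 C in complete medium. Cellular ATP was read by CellTiter-Glo luminescence after 30 min at room temperature; AC50 from Hill fits.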
Regarding `CCN(C(=O)N(CC)c1ccccc1)c1ccccc1`, the compound was classed as inactive.

Consider `CCNc1cc(O)ccc1C`, for which the outcome was inactive.

Take `Cc1ccc(C(=O)O)cc1`: the compound was called inactive.

Regarding `C=Cc1ccccn1`, the compound was classed as inactive.

On to `CC(C)C(C)C`, for which the compound was called inactive.

For `CCCCC(=O)N(C)C`, the result was inactive.

As to `Nc1cc(S(=O)(=O)O)ccc1O`, the result was inactive.

Regarding `O=C1OC(=O)c2c(Br)c(Br)c(Br)c(Br)c21`, the compound was called inactive.

Consider `Cc1cccc2sc(N)nc12`, for which the compound was called inactive.

Turning to `CN(C)c1cccc(O)c1`, the compound was classed as inactive.

As to `BrC(Br)C(Br)Br`, the outcome was inactive.

As to `CC(=O)c1ccccn1`, the compound was called inactive.

In the case of `O=P(O)(OCc1ccccc1)OCc1ccccc1`, the result was inactive.

Regarding `CC(N)CN` (stereo not drawn), the compound was classed as inactive.

For the compound `OC1CCCC1`, the outcome was inactive.

For `Cc1ccc(N(C)C)cc1`, the outcome was inactive.

`OCCO`: the call was inactive.

`Cc1ccc2nc(-c3ccc(N)cc3)sc2c1S(=O)(=O)O`: the compound was called inactive.

As for `CCOC(=O)OCC`, the outcome was inactive.

As to `Nc1cccc(C(F)(F)F)c1`, the compound was called inactive.

Turning to `ClCCl`, the call was inactive.

Take `CN(C)CCCCl`: the result was inactive.

Consider `CC(=O)c1cccc([N+](=O)[O-])c1`, for which the call was inactive.

On to `O=C(O)c1ccccc1Cl`, for which the result was inactive.

On to `CSCCC=O`, for which the outcome was inactive.

Take `C=C(C)OC(C)=O`: the result was inactive.

On to `C1CCCC1`, for which the result was inactive.

As for `CCCCCCCCC/C=C/CC1CC(=O)OC1=O` (stereo not drawn), the outcome was inactive.

Take `Cc1cc(C)cc(O)c1`: the compound was classed as inactive.

`CCC(O)C(C)(C)C` (stereo not drawn): the call was inactive.

For `CCCCCCCCC`, the compound was classed as inactive.

Take `CCCCCCCCCCCCC1CO1` (stereo not drawn): the call was inactive.

In the case of `CC(=O)c1nccs1`, the call was inactive.

For the compound `Clc1ccc(Cl)c(Cl)c1Cl`, the compound was classed as inactive.

Take `CC/C=C/C#N`: the outcome was inactive.

Regarding `NC(=S)NNC(N)=S`, the compound was called inactive.

With `Cc1ccc(C(C)(C)C)cc1`, the outcome was inactive.

Turning to `O=Cc1cccc(Br)c1`, the compound was called inactive.

`Cc1ccc(C)c(N)c1`: the compound was classed as inactive.

`CC(C)c1ccccc1`: the compound was called inactive.

The next assay in a line: MultiTox-Fluor Cytotoxicity Assay - LYMP1-002 - Live Cells (AID 955). The conditions noted are these: LYMP1-002 lymphoblastoid live-cell protease fluorescence viability; series mostly up to 46.1 µM. Summed up:
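After 16 h compound exposure at 37 C, live LYMP1-002 lymphoblastoid cells (2500/well) were quantified by cleavage of cell-permeant GF-AFC substrate, read at 405/510 nm after 60 min. Concentration-response fitted with Hill equation for AC50.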
As to `CCN(C(=O)N(CC)c1ccccc1)c1ccccc1`, the result was inactive.

For `Cc1ccc(C(=O)O)cc1`, the result was inactive.

With `C=Cc1ccccn1`, the result was inactive.

With `CC(C)C(C)C`, the call was inactive.

Regarding `CCCCC(=O)N(C)C`, the compound was called inactive.

In the case of `O=C1OC(=O)c2c(Br)c(Br)c(Br)c(Br)c21`, the compound was called inactive.

Take `CN(C)c1cccc(O)c1`: the result was inactive.

`BrC(Br)C(Br)Br`: the result was inactive.

Consider `CC(=O)c1ccccn1`, for which the compound was called inactive.

Turning to `CC(N)CN` (stereo not drawn), the outcome was inactive.

Take `Cc1ccc(N(C)C)cc1`: the compound was called inactive.

Consider `OCCO`, for which the result was inactive.

In the case of `CCOC(=O)OCC`, the outcome was inactive.

Turning to `ClCCl`, the compound was classed as inactive.

Regarding `CN(C)CCCCl`, the compound was called inactive.

Turning to `CC(=O)c1cccc([N+](=O)[O-])c1`, the compound was classed as inactive.

For `O=C(O)c1ccccc1Cl`, the result was inactive.

As for `CSCCC=O`, the compound was classed as inactive.

As for `C=C(C)OC(C)=O`, the call was inactive.

Turning to `Cc1cc(C)cc(O)c1`, the compound was called inactive.

As for `CCC(O)C(C)(C)C` (stereo not drawn), the compound was called inactive.

Consider `CCCCCCCCC`, for which the result was inactive.

For `Cc1ccc(C(C)(C)C)cc1`, the compound was classed as inactive.

Consider `Cc1ccc(C)c(N)c1`, for which the compound was called inactive.

A further assay is described as follows: MultiTox-Fluor Cytotoxicity Assay - LYMP1-002 - Dead Cells (AID 960). Also: nearly all actives have a fitted effect of over 60% in size. Conditions: LYMP1-002 lymphoblastoid cells, dead-cell protease fluorescence; series mostly up to 46.1 µM. Summed up:
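Dead-cell fluorescence (Ex/Em 485/520) after 16 h compound exposure at 37 C of LYMP1-002 lymphoblastoid cells in complete medium; AC50 by Hill equation, with data scaled between DMSO and 15 uM tetraoctylammonium bromide.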
For the compound `CCN(C(=O)N(CC)c1ccccc1)c1ccccc1`, the result was inactive.

As for `CCNc1cc(O)ccc1C`, the outcome was inactive.

Take `Cc1ccc(C(=O)O)cc1`: the compound was classed as inactive.

Turning to `C=Cc1ccccn1`, the result was inactive.

For the compound `CC(C)C(C)C`, the call was inactive.

Take `CCCCC(=O)N(C)C`: the compound was called inactive.

With `Nc1cc(S(=O)(=O)O)ccc1O`, the compound was classed as inactive.

With `O=C1OC(=O)c2c(Br)c(Br)c(Br)c(Br)c21`, the compound was classed as inactive.

`Cc1cccc2sc(N)nc12`: the result was inactive.

`CN(C)c1cccc(O)c1`: the compound was classed as inactive.

As for `BrC(Br)C(Br)Br`, the result was inactive.

Consider `CC(=O)c1ccccn1`, for which the call was inactive.

As to `O=P(O)(OCc1ccccc1)OCc1ccccc1`, the outcome was inactive.

Take `CC(N)CN` (stereo not drawn): the result was inactive.

For `Cc1ccc(N(C)C)cc1`, the compound was classed as inactive.

Turning to `OCCO`, the result was inactive.

As for `Cc1ccc2nc(-c3ccc(N)cc3)sc2c1S(=O)(=O)O`, the compound was classed as inactive.

In the case of `CCOC(=O)OCC`, the result was inactive.

`Nc1cccc(C(F)(F)F)c1`: the compound was classed as inactive.

As for `ClCCl`, the result was inactive.

Regarding `CN(C)CCCCl`, the call was inactive.

Regarding `CC(=O)c1cccc([N+](=O)[O-])c1`, the call was inactive.

In the case of `O=C(O)c1ccccc1Cl`, the compound was called inactive.

Consider `CSCCC=O`, for which the outcome was inactive.

As for `C=C(C)OC(C)=O`, the call was inactive.

Take `C1CCCC1`: the compound was classed as inactive.

For `Cc1cc(C)cc(O)c1`, the compound was called inactive.

For `CCC(O)C(C)(C)C` (stereo not drawn), the compound was called inactive.

Take `CCCCCCCCC`: the call was inactive.

With `CCCCCCCCCCCCC1CO1` (stereo not drawn), the compound was classed as inactive.

For `CC(=O)c1nccs1`, the compound was called inactive.

On to `Clc1ccc(Cl)c(Cl)c1Cl`, for which the compound was called inactive.

For `CC/C=C/C#N`, the call was inactive.

On to `NC(=S)NNC(N)=S`, for which the result was inactive.

As to `Cc1ccc(C(C)(C)C)cc1`, the compound was called inactive.

As for `O=Cc1cccc(Br)c1`, the call was inactive.

Regarding `Cc1ccc(C)c(N)c1`, the call was inactive.

Regarding `CC(C)c1ccccc1`, the compound was called inactive.
